From the supplement of paper PMC12669032

Columns and labels:
Experiment in all cases: growth AUC relative to DMSO control (median of replicates) (fraction); higher = more growth (less inhibition), active = hit call of the paper
Settings in all cases: 20 µM; 24 h;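 active = AUC reduced over 20% with Padj below 0.05 in at least 2 of 3 replicates; inactive = otherwise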
[1] = test system: Akkermansia muciniphila
In short: (§1)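 Three biological replicates, each grown on a separate day, were combined as a median for every value. In each, a gut bacterial monoculture in mGAM started at OD600 0.05 and grew anaerobically at 37 °C with 20 µM compound (1% DMSO), with OD600 read hourly over 24 h. Area under the growth curve was normalised against the plate median of solvent-only wells, or against row and column medians on the industrial chemical plate, after the minimum OD was set to 0.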

[2] = test system: Bacteroides caccae
In short: as §1

[3] = test system: Bacteroides clarus
In short: as §1

[4] = test system: Bacteroides dorei
In short: as §1

[5] = test system: Bacteroides stercoris
In short: as §1

[6] = test system: Bacteroides thetaiotaomicron
In short: as §1

[7] = test system: Bacteroides uniformis
In short: as §1

[8] = test system: Bifidobacterium longum subsp. longum
In short: as §1

[9] = test system: Clostridium difficile
In short: as §1

[10] = test system: Collinsella aerofaciens
In short: as §1

[11] = test system: Coprococcus comes
In short: as §1

[12] = test system: Escherichia coli ED1a
In short: as §1

[13] = test system: Escherichia coli IAI1
In short: as §1

[14] = test system: Eubacterium rectale
In short: as §1

[15] = test system: Fusobacterium nucleatum subsp. animalis
In short: as §1

[16] = test system: Lactobacillus gasseri
In short: as §1

[17] = test system: Lactobacillus paracasei
In short: as §1

[18] = test system: Odoribacter splanchnicus
In short: as §1

[19] = test system: Parabacteroides distasonis
In short: as §1

[20] = test system: Parabacteroides merdae
In short: as §1

Measured: growth AUC

Clc1ccc(C(c2ccccc2Cl)C(Cl)Cl)cc1 (stereo not given)
inactive: [1] 1.21 | [2] 1.01 | [3] 0.936 | [4] 0.976 | [5] 0.856 | [6] 0.988 | [7] 0.943 | [8] 1.03 | [9] 1 | [10] 0.847 | [11] 1.03 | [12] 1 | [13] 0.978 | [14] 0.952 | [15] 1.01 | [16] 0.496 | [17] 1.04 | [18] 1.02 | [20] 0.976
active: [19] 0.615

Cc1nc(C(F)(F)F)c(C(=O)Nc2c(Br)cc(OC(F)(F)F)cc2Br)s1
inactive: [1] 1.05 | [2] 0.984 | [3] 0.98 | [4] 0.946 | [5] 1.06 | [6] 0.945 | [7] 0.986 | [8] 1 | [9] 1.03 | [10] 1.01 | [11] 1.06 | [12] 1.02 | [13] 1.02 | [14] 0.852 | [15] 1.09 | [16] 1.15 | [17] 1.1 | [18] 0.942 | [19] 0.944 | [20] 1

CON(C(=O)c1cc(C)oc1C)C1CCCCC1
inactive: [1] 0.96 | [2] 1 | [3] 1 | [4] 1 | [5] 1.04 | [6] 0.972 | [7] 0.997 | [8] 1.03 | [9] 0.972 | [10] 1.03 | [11] 0.992 | [12] 1.01 | [13] 0.968 | [14] 1 | [15] 1.03 | [16] 1.05 | [17] 0.991 | [18] 1.02 | [19] 1.05 | [20] 0.982

O=C(Oc1ccccc1)n1c(C(F)(F)F)nc2cc(Cl)c(Cl)cc21
inactive: [8] 0.891 | [10] 0.958 | [11] 1.03 | [15] 0.71
active: [1] 0.177 | [2] 0.215 | [3] 0.121 | [4] 0.236 | [5] 0.0063 | [6] 0.0816 | [7] 0.0127 | [9] 0.561 | [12] 0.704 | [13] 0.588 | [14] 0.635 | [16] 0.431 | [17] 0.688 | [18] 0.0297 | [19] 0.106 | [20] 0.144

C/C=C/C=C/CCCCCCCO
inactive: [1] 0.879 | [2] 1.03 | [3] 0.982 | [4] 1.02 | [5] 1.07 | [6] 0.969 | [7] 1 | [8] 1.01 | [9] 0.984 | [10] 1.02 | [11] 0.995 | [12] 1.01 | [13] 0.983 | [14] 1.03 | [15] 1.08 | [16] 0.96 | [17] 0.984 | [18] 1.03 | [19] 0.967 | [20] 0.982

CCCCOCCOC(=O)COc1ccc(Cl)cc1Cl
active: [19] 0.721
inactive: [1] 1.09 | [2] 0.966 | [3] 0.991 | [4] 0.867 | [5] 0.952 | [6] 0.98 | [7] 0.93 | [8] 0.984 | [9] 0.993 | [10] 0.96 | [11] 0.982 | [12] 0.983 | [13] 0.983 | [14] 1.1 | [15] 0.92 | [16] 0.88 | [17] 0.962 | [18] 0.97 | [20] 0.954

COc1cc(Cl)ccc1Oc1ccc(Cl)cc1Cl
inactive: [1] 1.03 | [2] 0.902 | [3] 0.933 | [4] 0.948 | [5] 0.93 | [6] 0.984 | [7] 0.98 | [8] 0.872 | [9] 1.01 | [10] 1.01 | [11] 0.938 | [12] 0.996 | [13] 1 | [14] 0.99 | [15] 0.851 | [16] 1 | [17] 1.16 | [18] 0.947 | [19] 0.988 | [20] 0.929

COC(=O)C(C)Oc1ccc(Oc2ncc(C(F)(F)F)cc2Cl)cc1 (stereo not given)
inactive: [1] 1.11 | [2] 0.968 | [3] 0.977 | [4] 0.964 | [5] 0.912 | [6] 0.992 | [7] 0.886 | [8] 1.02 | [9] 0.98 | [10] 0.954 | [11] 1.02 | [12] 0.972 | [13] 0.987 | [14] 1.05 | [15] 0.954 | [16] 0.84 | [17] 0.995 | [18] 1.03 | [19] 0.834 | [20] 0.963

COC1CCC2(CC1)NC(=O)C(c1cc(C)ccc1C)C2O (stereo not given)
inactive: [1] 1.08 | [2] 0.974 | [3] 1.04 | [4] 1.02 | [5] 1.14 | [6] 0.999 | [7] 1.02 | [8] 1.05 | [9] 1.01 | [10] 1.05 | [11] 1.04 | [12] 1.03 | [13] 1.03 | [14] 1.11 | [15] 1.16 | [16] 0.99 | [17] 1.03 | [18] 1.01 | [19] 1.07 | [20] 1.02

CCNc1nc(NC(C)CC)nc(OC)n1 (stereo not given)
inactive: [1] 1.08 | [2] 1.02 | [3] 1 | [4] 1.02 | [5] 1.29 | [6] 0.977 | [7] 0.979 | [8] 0.986 | [9] 1.03 | [10] 1.13 | [11] 1.02 | [12] 0.992 | [13] 0.994 | [14] 0.961 | [15] 1.05 | [16] 1.11 | [17] 1.12 | [18] 1 | [19] 0.996 | [20] 1.02

CCCNCCOc1c(Cl)cc(Cl)cc1Cl
inactive: [1] 0.946 | [2] 0.972 | [3] 0.979 | [4] 0.985 | [5] 0.898 | [6] 0.979 | [7] 1 | [8] 0.918 | [9] 0.973 | [10] 0.98 | [11] 0.927 | [12] 0.944 | [13] 0.953 | [14] 0.924 | [15] 0.918 | [16] 0.953 | [17] 0.966 | [18] 0.999 | [19] 0.972 | [20] 0.997

CCCCCC(C)OC(=O)COc1ccc(Cl)c2cccnc12 (stereo not given)
inactive: [1] 1.01 | [2] 0.887 | [3] 0.956 | [4] 0.945 | [5] 1.03 | [6] 0.889 | [7] 0.915 | [8] 0.953 | [9] 0.934 | [10] 0.853 | [12] 0.933 | [13] 0.989 | [15] 1.01 | [16] 0.865 | [17] 0.925 | [18] 1 | [20] 0.943
active: [11] 0.795 | [14] 0.177 | [19] 0.741

CCSC(=O)N(CC)CC
inactive: [1] 1.01 | [2] 0.998 | [3] 0.991 | [4] 1.01 | [5] 1.1 | [6] 1.03 | [7] 1.01 | [8] 0.929 | [9] 0.982 | [10] 0.982 | [11] 1.04 | [12] 1 | [13] 0.994 | [14] 1 | [15] 1.02 | [16] 0.988 | [17] 0.983 | [18] 0.915 | [19] 1.01 | [20] 0.981

CN(C)C(=O)SCCCCOc1ccccc1
inactive: [1] 0.993 | [2] 0.957 | [3] 0.967 | [4] 0.99 | [5] 0.915 | [6] 0.973 | [7] 0.992 | [8] 0.984 | [9] 0.983 | [10] 0.993 | [11] 0.968 | [12] 0.98 | [13] 0.962 | [14] 1.12 | [15] 0.958 | [16] 1.01 | [17] 0.975 | [18] 0.981 | [19] 0.938 | [20] 0.961

COc1cc(OC)nc(NC(=O)NS(=O)(=O)c2c(-c3nnn(C)n3)cnn2C)n1
inactive: [1] 1.13 | [2] 0.99 | [3] 1 | [4] 0.94 | [5] 1.08 | [6] 1.01 | [7] 1 | [8] 1.01 | [9] 0.961 | [10] 0.978 | [11] 1.01 | [12] 1.01 | [13] 0.988 | [14] 1.1 | [15] 1.02 | [16] 0.873 | [17] 1.04 | [18] 1.03 | [19] 0.845 | [20] 1.03

C=CCOC(Cn1ccnc1)c1ccc(Cl)cc1Cl (stereo not given)
active: [11] 0.0723 | [14] 0.0607
inactive: [1] 0.972 | [2] 0.944 | [3] 0.96 | [4] 0.959 | [5] 1.12 | [6] 0.983 | [7] 0.941 | [8] 1.05 | [9] 0.926 | [10] 0.873 | [12] 0.986 | [13] 0.967 | [15] 0.938 | [16] 0.851 | [17] 0.969 | [18] 0.882 | [19] 0.847 | [20] 0.919
